{
  "source": "PubChem BioAssay AID504832",
  "about": "(National Center for Advancing Translational Sciences (NCATS), 2011)",
  "note": "Screen size: about 310,000 compounds; about 18,000 (5.8%) were called active. Inconclusive results (about 22%) are left out. This excerpt belongs to a sample that is enriched for actives. A number with no mark means an inactive call. The call rests on the fitted dose curve; in most records, active means well fitted inhibition curve with a large enough effect; inconclusive means small, poorly fitted or top-dose-only effect, or another doubt; inactive means no such curve, though single readings can be large or run the other way. On the % scale 0 is the no-effect control and ±100 the full control effect; potency means the concentration at half of the fitted maximal effect.",
  "data": [
    {"assay": "Primary qHTS for delayed death inhibitors of the malarial parasite plastid, 48 hour incubation", "conditions": "P. falciparum luciferase growth in erythrocytes; series mostly up to 28.7 µM; activity change, negative = inhibition: at the top concentration", "excerpt": "The goal of this screen is to discover new antimalarial compounds that act by inhibiting the development of the apicoplast in the malarial parasite Plasmodium falciparum. The biochemical processes that make this organelle essential for erythrocytic stage parasites are not well understood. However, antibiotics such as azithromycin and tetracycline, which target the apicoplast translational machinery, have a potent antimalarial effect.\nWe have developed a cell-based assay that measures parasite growth based on the expression of an integrated copy of a firefly luciferase reporter. To detect small molecules that cause this \"delayed death\" phenotype, erythrocytes infected with the luciferase-expressing parasites were incubated with compounds for either one or two generations, corresponding to 48 and 96 hours, respectively. Compounds that inhibit parasite growth in the second generation, but not the first, should be enriched in antimalarials that target the apicoplast. Growth inhibition is detected by a decrease in luciferase activity.\nAssay Provider: David Fidock and Eric Ekland, Columbia University\nKeywords: NIH Roadmap, MLPCN, MLI, MLSMR, qHTS, NCGC, qHTS, malaria, luciferase, viability\nFour microliters of culture medium (RPMI 1640 with 0.5% w/v Albumax (GIBCO), 24 mM sodium bicarbonate and 10 ug/mL gentamycin) were dispensed by a Multi-drop Combi into white solid 1536-well plates (Grenier) and 23 nL compound was added by a pin tool. Four microliters of infected erythrocytes (2% hematocrit, 0.1% parasitemia final concentration) in culture medium were dispensed and the plates incubated for 48 hours at 37 C in 5% CO2. Two microliters of luciferase detection reagent was added and luminescence was detected by a ViewLux (PerkinElmer) reader.", "units": {"activity change, negative = inhibition": "%"}, "values": [
      {"smiles": "CC1(C)CC(=O)C=C(c2ccc(Cl)c(C(F)(F)F)c2)C1", "Potency": "5.86 µM (active)"},
      {"smiles": "CCCCCOc1ccc(/C=C/C(=O)NCCc2nc3ccccc3[nH]2)cc1OC", "Potency": "10.4 µM (active)"},
      {"smiles": "CS(=O)(=O)Nc1cccc(C2=NN(C(=O)c3cccc(F)c3)C(c3cccs3)C2)c1", "note": "(stereo unspecified)", "Potency": "11.7 µM (active)"},
      {"smiles": "Cc1ccc(F)cc1S(=O)(=O)Nc1cccc(C(=O)N2CCCC(C(N)=O)C2)c1", "note": "(stereo unspecified)", "activity change, negative = inhibition": -20.4},
      {"smiles": "Cc1ccccc1Nc1c([N+](=O)[O-])ccc2nonc12", "activity change, negative = inhibition": -12.3},
      {"smiles": "CC1(C)c2[nH]c3ccccc3c2C[C@H]2C(=O)N(N)CC(=O)N21", "activity change, negative = inhibition": 34.8},
      {"smiles": "O=C(N/N=C/c1ccc(OC(=O)c2ccccc2Cl)cc1)c1ccc(O)cc1", "activity change, negative = inhibition": 21.7},
      {"smiles": "CCC(C)c1ccccc1N1CC(C(=O)N2CCN(S(=O)(=O)c3ccc(F)cc3)CC2)CC1=O", "note": "(stereo unspecified)", "Potency": "10.4 µM (active)"},
      {"smiles": "NS(=O)(=O)c1cccnc1Nc1cccc(Cl)c1", "activity change, negative = inhibition": 33.3},
      {"smiles": "COc1ccc2c(c1)c(C(=O)N/N=C/c1cccs1)c(C)n2C", "activity change, negative = inhibition": -6.08},
      {"smiles": "Cn1nccc1C(=O)NC1CCCc2c1cnn2-c1ccccc1F", "note": "(stereo unspecified)", "activity change, negative = inhibition": -4.57},
      {"smiles": "COc1cc2ccccc2cc1C(=O)Nc1ccccc1C", "activity change, negative = inhibition": 194},
      {"smiles": "O=C(NC1CCN(S(=O)(=O)c2ccc(F)cc2)CC1)c1ccccc1", "activity change, negative = inhibition": -8.27},
      {"smiles": "COc1ccccc1NC1=NC(c2ccc(Cl)cc2)N=C(N)N1", "note": "(stereo unspecified)", "Potency": "10.4 µM (active)"},
      {"smiles": "CN(C)S(=O)(=O)c1cccc(NC(=O)Cc2ccsc2)c1", "activity change, negative = inhibition": -7.53},
      {"smiles": "COCCNC(=O)c1ccc2c(c1)ncn2-c1ccc(C)c(Cl)c1", "activity change, negative = inhibition": -9.91},
      {"smiles": "O=C(Nc1ccc2c(c1)OCCO2)c1ccc(Cl)c(S(=O)(=O)N2CCCCC2)c1", "Potency": "6.57 µM (active)"},
      {"smiles": "COc1ccc(CNC(=O)C(NS(=O)(=O)c2cccc3nsnc23)C(C)C)cc1", "note": "(stereo unspecified)", "activity change, negative = inhibition": 11.9},
      {"smiles": "CCOC(=O)c1cccc(NC(=O)CN2C(=O)C3CC=CCC3C2=O)c1", "note": "(stereo unspecified)", "activity change, negative = inhibition": 0.828},
      {"smiles": "CCOc1ccc(N(C)S(=O)(=O)c2cnc[nH]2)cc1", "activity change, negative = inhibition": 13.2},
      {"smiles": "CC1CCN(C(=O)COC(=O)c2cc(=O)[nH]c3ccccc23)CC1", "activity change, negative = inhibition": 38.1},
      {"smiles": "Cc1ccc(NC(=O)CSc2sc3c(O)cc(=O)[nH]c3c2C#N)cc1C", "activity change, negative = inhibition": 15.9},
      {"smiles": "CC(C)(CNC(=O)Cc1ccc(Cl)cc1Cl)N1CCOCC1", "activity change, negative = inhibition": 4.95},
      {"smiles": "Cc1cc(Nc2ccc(N3CCOCC3)cc2)c2cccc(C)c2n1", "Potency": "4.15 µM (active)"},
      {"smiles": "Cc1ccc(NC(=O)C/C(N)=N/O)cc1Cl", "activity change, negative = inhibition": 2.93},
      {"smiles": "Cc1ccc(S(=O)(=O)N(CC(O)CN2CCCCC2)c2cccc([N+](=O)[O-])c2)cc1", "note": "(stereo unspecified)", "activity change, negative = inhibition": 3.97},
      {"smiles": "CS(=O)(=O)N1CCN(C(=O)CSc2ccccc2)CC1", "activity change, negative = inhibition": 14.8},
      {"smiles": "CC1Cc2ccccc2N1S(=O)(=O)c1cccc(C(=O)NCC(c2ccco2)N2CCCC2)c1", "note": "(stereo unspecified)", "Potency": "11.7 µM (active)"},
      {"smiles": "COc1ccc(NC(=O)CCNC(=O)Cn2ccc3ccccc3c2=O)c(OC)c1", "activity change, negative = inhibition": 3.33},
      {"smiles": "COC(=O)CNC(=O)c1cc(-c2ccncc2)nc2ccccc12", "activity change, negative = inhibition": -41},
      {"smiles": "COc1ccccc1CC(=O)NCCc1c[nH]c2ccccc12", "activity change, negative = inhibition": -28},
      {"smiles": "CCCNC(=O)CCc1c(C)nc2c(c(C)nn2-c2ccccc2)c1C", "activity change, negative = inhibition": -29.5},
      {"smiles": "CC(=O)C(C)n1cnc2scc(-c3ccc(C)cc3)c2c1=O", "note": "(stereo unspecified)", "activity change, negative = inhibition": -5.93},
      {"smiles": "CCOC(=O)N1CCC(NC(=O)CCc2ccccc2)CC1", "activity change, negative = inhibition": -17.2},
      {"smiles": "Cc1ccc(NC(=O)CSc2cccc3cccnc23)c(C)c1", "activity change, negative = inhibition": -28},
      {"smiles": "CCN(CC)C(=O)c1sc2nc(-c3ccccc3)ccc2c1N", "activity change, negative = inhibition": 189},
      {"smiles": "CCOC(=O)C1(CCOC)CCN(Cc2ccc(C(=O)OC)cc2)CC1", "Potency": "10.4 µM (active)"},
      {"smiles": "COC(=O)c1ccc(CN2CCN(CCCc3ccccc3)C(CCO)C2)cc1", "note": "(stereo unspecified)", "activity change, negative = inhibition": -11},
      {"smiles": "Cc1cc(C(=O)COC(=O)c2cccs2)c(C)n1-c1c(C)n(C)n(-c2ccccc2)c1=O", "activity change, negative = inhibition": 15.2},
      {"smiles": "Cc1ccc(S(=O)(=O)CCC(=O)OCC(=O)NCCc2ccc(S(N)(=O)=O)cc2)cc1", "activity change, negative = inhibition": -10.4},
      {"smiles": "CC1Cc2ccccc2N1S(=O)(=O)c1ccc(Cl)nc1", "note": "(stereo unspecified)", "activity change, negative = inhibition": -2.52},
      {"smiles": "CCN(CC)S(=O)(=O)c1ccc(Cl)c(C(=O)NCCN2CCOCC2)c1", "activity change, negative = inhibition": -1.82},
      {"smiles": "COc1ccc(-c2csc(Nc3ccc(O)cc3)n2)cc1", "activity change, negative = inhibition": -28.2},
      {"smiles": "COCCN(C(=O)CSCc1ccc(C)cc1)c1c(N)n(CC(C)C)c(=O)[nH]c1=O", "activity change, negative = inhibition": -24.5},
      {"smiles": "C/C(=N\\NC(=O)Cc1ccccc1[N+](=O)[O-])c1cccnc1", "activity change, negative = inhibition": 22.6},
      {"smiles": "CN(Cc1c(F)cccc1Cl)S(=O)(=O)c1cccs1", "activity change, negative = inhibition": 24.5},
      {"smiles": "CN(Cc1ccccc1)S(=O)(=O)c1nnc(NC(=O)c2ccccc2F)s1", "activity change, negative = inhibition": 0.694},
      {"smiles": "COc1ccc(Cl)cc1C(=O)NCC#N", "activity change, negative = inhibition": -5.62},
      {"smiles": "CCn1c2ccccc2c2cc(NC(=O)C/C(C)=N/NC(=O)c3ccccc3N)ccc21", "Potency": "11.7 µM (active)"},
      {"smiles": "CC(Oc1ccc(F)cc1)C(=O)N1CCN(c2ncccn2)CC1", "note": "(stereo unspecified)", "activity change, negative = inhibition": 4.64},
      {"smiles": "CCn1c2ccccc2c2cc(NC(=O)COC(=O)c3cc(S(=O)(=O)N4CCCCC4)ccc3Cl)ccc21", "activity change, negative = inhibition": 32.1}
    ]}
  ]
}
